# Reference: PubChem BioAssay (Tox21)
# Where “and” joins values, the source holds several entries; their conditions need not be identical. Identical values can stand only once. Results filed as inconclusive are left out. A call without a number means that no potency is given here. Where a structure was tested more than once in an assay, its records may differ in their call. Calls of active or inactive are those of the source. Calls follow the shape of the dose curve; as a rule, active = well fitted activation curve with a large enough effect in the repeat runs; inconclusive = weak or mixed curves; inactive = flat fitted curve, though single readings scatter. Residues, ends and D or L forms follow the SMILES beside them.
# Assay: A CellTox Green Cytotoxicity Assay to monitor cytotoxicity in HepG2 cells - 32 hour (AID 1224883); also: nearly all actives have a fitted effect of over 50% in size
# Details: CellTox Green fluorescence; series mostly up to 76.8 µM
# Source text: National Center for Advancing Translational Sciences [NCATS]
# NIH Chemical Genomics Center [NCGC]
# U.S. Environmental Protection Agency [EPA]
# National Institutes of Environmental Health Sciences [NIEHS]
# National Toxicology Program [NTP]
# Cell-based models are critical for drug discovery. Determining the natural cytotoxic effects resulting from test compounds is an essential research activity. A CellTox Green Cytotoxicity Assay to monitor cytotoxicity in real time of continues cell culture during 40 hours of the compound treatment was used to screen Tox21 10K library compounds in HepG2 cells. CellTox Green Cytotoxicity Assay is a nonlytic, homogeneous, biofluorescent method to measure cytotoxicity in cell culture after experimental manipulation. The assay system uses a proprietary asymmetric cyanine dye that is excluded from viable cells but preferentially stains the dead cell's DNA. […] Viable cells produce no appreciable increases in fluorescence. Therefore, the fluorescence signal produced by the binding interaction with dead cell DNA is proportional to cytotoxicity.
# The mixture of HepG2 cell suspension and reagents were dispensed at 600cells/6 ul/well in 1536-well tissue culture treated black solid bottom plates using a Multidrop dispenser. After the assay plates were incubated at a 37 C/5% CO2 incubator for 5 hours, 23 nL of compounds dissolved in DMSO, positive and negative controls was transferred to the assay plate by a pintool work station. The plates were incubated at 37 C for 40 hours. The fluorescence intensity were measured at 0h, 8h, 16h, 24h, 32h and 40h time points using ViewLux plate reader during compound treatment.
# Potency is read from the fitted curve at half-maximal effect.
row,SMILES,Potency
1,CCOc1ccc(NC(=O)CC(C)O)cc1 (stereo not given),inactive
2,Cc1cc(=O)n(-c2ccccc2)n1C,inactive
3,CCC1(c2ccccc2)C(=O)NCNC1=O,inactive
4,CC(=O)Nc1nnc(S(N)(=O)=O)s1,inactive
5,Nc1ccc(S(=O)(=O)Nc2nccs2)cc1,inactive and 43.6 µM (active)
6,O=C(O)c1cccc([N+](=O)[O-])c1,inactive
7,Cc1noc(NS(=O)(=O)c2ccc(N)cc2)c1C,inactive
8,NS(=O)(=O)c1cc(C(=O)O)c(NCc2ccco2)cc1Cl,19.6 µM (active) and inactive
9,C1N2CN3CN1CN(C2)C3,inactive
10,O=C(O)CCCCCCCC(=O)O,inactive
11,Cc1ccc(C)c(OCCCC(C)(C)C(=O)O)c1,inactive
12,COc1ccc2[nH]cc(CCNC(C)=O)c2c1,inactive
13,O=S(=O)(O)c1ccc2cc(O)ccc2c1,inactive
14,Cc1ccc(S(=O)(=O)NC(=O)NN2CCCCCC2)cc1,inactive
15,Nc1ccc(C(=O)O)cc1,inactive
16,O=C(O)CS,inactive
17,CNC[C@H](O)c1cccc(O)c1,inactive
18,O=C(O)/C=C\C(=O)O,inactive
19,O=C(O)C(=O)O,inactive
20,CCCNC(=O)NS(=O)(=O)c1ccc(Cl)cc1,inactive

row,SMILES,Potency
1,CC(O)C(=O)O (stereo not given),inactive
2,NNC(=O)c1ccncc1,inactive
3,Nc1ccc(S(=O)(=O)c2ccc(N)cc2)cc1,inactive
4,O=C(O)CCCCC(=O)O,inactive
5,CC1(C)[C@@H]2CC[C@@]1(C)C(=O)C2,inactive
6,C[C@]12C=CC(=O)C=C1CC[C@@H]1[C@@H]2[C@@H](O)C[C@@]2(C)[C@H]1CC[C@]2(O)C(=O)CO,inactive
7,COc1c2occc2cc2ccc(=O)oc12,inactive
8,Cc1ccccc1C(OCCN(C)C)c1ccccc1 (stereo not given),inactive
9,O=C(c1ccccc1)c1ccccc1,inactive
10,CCCC(O)C(CC)CO (stereo not given),inactive
11,NC(N)=NC(=O)c1nc(Cl)c(N)nc1N,inactive
12,O=C(C1CCCCC1)N1CC(=O)N2CCc3ccccc3C2C1 (stereo not given),inactive
13,COC(=O)[C@H](Cc1ccccc1)NC(=O)[C@@H](N)CC(=O)O (H-Asp-Phe-OMe),inactive
14,O=NO,inactive
15,O=c1ccc2ccccc2o1,inactive
16,Cn1c(=O)c2[nH]cnc2n(C)c1=O,inactive
17,O=c1cc[nH]c(=S)[nH]1,inactive
18,OC(Cn1cncn1)(Cn1cncn1)c1ccc(F)cc1F,inactive
19,Cc1cc(=O)[nH]c(=S)[nH]1,inactive
20,OCCc1ccccc1,inactive
